According to PubChem BioAssay (NCATS):
Results filed as inconclusive are left out. Active and inactive are the calls of the source. Calls come from the whole dose curve; as a rule, active = well fitted inhibition curve with a large enough effect; inconclusive = small, poorly fitted or top-dose-only effect; inactive = flat fitted curve, though single readings scatter.

system: CRL-7250; experiment: Cytotoxic Profiling of Annotated Libraries Using Quantitative High-Throughput Screening (AID 1296008); conditions: Five cell lines viability, CellTiter-Glo ATP luminescence, 48-72 h; max response: active compounds read low; note: nearly all actives have a fitted effect of over 60% in size
Method in brief: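 Cells exposed to compounds for 48 or 72 hr at 37 degrees Celsius. Viability read as ATP-coupled luminescence with CellTiter-Glo after 10 min at room temperature.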
% is set by controls: 0 for no effect and ±100 for the full control effect; potency is the fitted concentration of half-maximal effect.

SMILES	outcome	Potency	max response
O=C(CO)[C@@H](O)[C@H](O)[C@@H](O)CO	inactive	–	–
CCCCCCCCCCCCCCCC[n+]1ccccc1	–	1.5 µM (active)	–
CCCC(=O)O[C@]1(C(=O)COC(=O)CC)CC[C@H]2[C@@H]3CCC4=CC(=O)CC[C@]4(C)[C@H]3[C@@H](O)C[C@@]21C	–	–	1.61% (inactive)
c1ccc2occc2c1	–	–	-10.5% (inactive)
CCCCN(CCCC)C(C(N)=O)c1ccc(OC)cc1 (centres undefined)	inactive	–	–
CC(=O)c1ccc(O)c(C(N)=O)c1	–	–	1.65% (inactive)
CC(=O)CC/C=C(\C)CC/C=C(\C)CC/C=C(\C)CCC=C(C)C	inactive	–	–
Cc1ccc(CCn2c3c(c4cc(Cl)ccc42)CN(C)CC3)cn1	–	–	-3.39% (inactive)
COc1ccc(CCC(C)=O)cc1	–	–	-2.07% (inactive)
CCCCCCCCCCCCCCCCCCN(C)C	–	–	-11.6% (inactive)
CCCCCCCCCCCCCC[N+](C)(C)C	–	7.5 µM (active)	–
Nc1c2ccccc2nc2ccccc12	–	8.41 µM (active)	–
NC(=O)COCCN1CCN(C(c2ccccc2)c2ccc(Cl)cc2)CC1 (centres undefined)	–	–	0.918% (inactive)
COc1cc(OC)nc(O[C@H](C(=O)O)C(OC)(c2ccccc2)c2ccccc2)n1	–	–	3.73% (inactive)
O=C(CS(=O)Cc1ccco1)NC/C=C\COc1cc(CN2CCCCC2)ccn1 (centres undefined)	–	–	-3.38% (inactive)
c1ccc(C(O[C@H]2CCCN(CCc3ccc4c(c3)OCO4)C2)c2ccccc2)cc1	–	–	-1.12% (inactive)
CC(C)(C)NCC(O)COc1ccccc1OCC1CCCO1 (centres undefined)	–	–	-2.81% (inactive)
CC(C)(C)C(=O)OCOC(=O)C1N2C(=O)CC2S(=O)(=O)C1(C)C (centres undefined)	–	–	-2.99% (inactive)
O=C(O)c1[nH]n(-c2ccc(S(=O)(=O)O)cc2)c(=O)c1N=Nc1ccc(S(=O)(=O)O)cc1	–	–	0.833% (inactive)
CCC(CN)=C(c1ccccc1)c1ccccc1	inactive	–	–
C[C@H]1C[C@@H]2[C@H]([C@@H](O)C[C@@]3(C)[C@H]2CC[C@]3(O)C(=O)CO)[C@@]2(C)C=CC(=O)C=C12	–	–	-5.61% (inactive)
CN1CCN(N)CC1	–	–	-18.2% (inactive)
Nc1nc(=O)n([C@@H]2O[C@H](CO)[C@@H](O)[C@@H]2F)cc1I	–	–	-26.4% (inactive)
C=C(C)C(=O)OCC(O)CO (centres undefined)	–	–	4.35% (inactive)
CC(=O)N(CC(O)CO)c1c(I)c(C(=O)NCCO)c(I)c(C(=O)NCC(O)CO)c1I (centres undefined)	–	–	-7.11% (inactive)
CCOC(=O)NNc1ccc(N(CC)CC(C)O)nn1 (centres undefined)	–	–	2.28% (inactive)
O=C1CC(c2ccc(Cl)cc2)CC(=O)N1	inactive	–	–
CCc1cccc2c(CCO)c[nH]c12	–	–	-8.62% (inactive)
CC(=O)Nc1ccc(S(=O)(=O)Nc2cc(C)on2)cc1	–	–	-2.31% (inactive)
